Screening data from PubChem BioAssay.
In the library only some 7.9% were active in any assay of this set; here they are far more common.
KB-3-1 tox = qHTS assay for MDR1-selective chemotherapeutics: Primary screen using the parental adenocarcinoma cell KB-3-1. KB-3-1 viability, CellTiter-Glo ATP luminescence, 72 h. Potency, µM (series often up to 46.1 µM), hits mostly cytotoxic. actives 1.4% (n = 400,000); note: % is set by controls: 0 for no effect and ±100 for the full control effect; nearly all actives have a fitted effect of over 60% in size
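Here the drug-naive KB-3-1 line serves as comparator for MDR sub-line selectivity; cells received compound titrations, 72 h at 37 °C, then CellTiter-Glo readout.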
HT1080 IDH1KD tx = qHTS for induction of synthetic lethality in tumor cells producing 2HG: qHTS for the HT-1080-IDH1KD cell line; HT-1080 IDH1 knockdown viability, ATP luminescence, 48 h; Potency, µM (highest dose often 46.1 µM), for inactives: at the highest dose activity, negative = toxicity, most hits filed as cytotoxic; actives 2% (n = 360,000);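 note: 0% = DMSO wells and -100% = cell-free medium wells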
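Cytotoxicity counter-line: IDH1KD HT-1080, 48 h, CellTiter-Glo. Curves classed by r2, magnitude and activity.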
MCF10A rerep = A quantitative high throughput screen for small molecules that induce DNA re-replication in MCF 10a normal breast cells; MCF 10A DNA re-replication, Hoechst nuclear intensity, 48 h; actives 2.9% (n = 350,000); Potency, µM (titrated, usually from 46.1 µM), for inactives: at the top dose activity, positive = re-replication, usual class: activators; note: % of control where 0% means no effect; nearly all actives have a fitted effect of over 50% in size
HT1080-NT tox = qHTS for induction of synthetic lethality in tumor cells producing 2HG: qHTS for the HT-1080-NT fibrosarcoma cell line | HT-1080-NT fibrosarcoma viability, CellTiter-Glo ATP luminescence, 48 h | Potency, µM (top dose mostly 46.1 µM), without a hit: at the top dose activity, negative = less viability, hits mostly cytotoxic | actives 1.6% (n = 360,000) | AID 686970, 2013;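 note: NT is the 2HG producing partner of a matched IDH1 knockdown line; 0% = DMSO-treated cells and -100% = media-only wells without cells; nearly all actives have a fitted effect of over 55% in size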
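A 48-hour cytotoxicity screen used HT-1080-NT cells plated 2 hours before compound delivery. ATP-based CellTiter-Glo luminescence measured viability, normalized to DMSO and no-cell controls.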
KB-V1 MDR tox = qHTS assay for MDR1-selective chemotherapeutics: Primary screen using the drug-selected MDR subline cells KB-V1; KB-V1 MDR cells viability, CellTiter-Glo, 72 h; Potency, µM (series often up to 46.1 µM), most hits filed as cytotoxic; actives 3.4% (n = 400,000); AID 1347076, 2019; note: % is set by controls: 0 for no effect and ±100 for the full control effect; nearly all actives have a fitted effect of over 60% in size
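Following 72 h at 37 degrees C with compound, KB-V1 cell viability was read by CellTiter-Glo luminescence, medium being phenol-red-free DMEM plus 10% FBS; concentration-response parameters came from normalized, curve-fitted qHTS data.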
SW480 rereplic = A quantitative high throughput screen for small molecules that induce DNA re-replication in SW480 colon adenocarcinoma cells; SW480 DNA re-replication, Hoechst DNA content imaging, 48 h; Potency, µM (series often up to 46.1 µM), without a hit: top-dose re-replication activation, usual class: activators; actives 1.8% (n = 340,000); AID 624297, 2012; note: % of control where 0% means no effect; nearly all actives have a fitted effect of over 55% in size
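First, 250 cells per well were seeded. Next, compound or vehicle (23 nL) was pinned in, plates sat 48 hr at 37 C. Finally Hoechst was added for 40 min before fluorescence scanning.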
An asterisk follows results filed as active; i = inactive; u = inconclusive; x = no result shown; ! = repeats disagree; [ ] = another dose, or the depositor's remark. Calls come from the whole dose curve; as a rule, active = well fitted curve in the direction sought with a large enough effect; inconclusive = small, poorly fitted or top-dose-only effect, or another doubt; inactive = no such curve, though single readings can be large; an effect the other way counts as inactive or inconclusive. Potency is the fitted concentration of half-maximal effect.

SMILES	KB-3-1 tox	HT1080 IDH1KD tx	MCF10A rerep	HT1080-NT tox	KB-V1 MDR tox	SW480 rereplic
C=C1CC[C@H](O)C/C1=C/C=C1\CCC[C@]2(C)[C@@H]([C@H](C)CCCC(C)C)CC[C@@H]12	x	x	23.7µM*	x	x	14.7%
O=c1[nH]c2ccccc2n1C1CCN(C(c2cccs2)c2nnnn2-c2ccc3c(c2)OCCO3)CC1 (stereo unspecified)	u	3.26µM*	x	u	u	x
Cn1c(=O)oc2cc(S(=O)(=O)N3CCCc4ccccc43)ccc21	u	8.2µM*	2.59µM*	6.51µM*	i	u
CCOC(=O)c1ccccc1C(=O)OCC	i	x	12.3%	x	i	-54.1%
COc1ccc(CN2Cc3cnnn3-c3ccccc3C2C)cc1 (stereo unspecified)	13µM*	u	u	-24.3%	u	u
Cc1ccccc1CN1Cc2cnnn2-c2ccccc2C1C#N (stereo unspecified)	u	6.51µM*	6.51µM*	8.2µM*	u	u
CCC(=NCCO)c1c(O)n(C2CCCCC2)c(=O)[nH]c1=O	i	3.9%	0.8%	7.2%	i	0.7%
CC(C)Oc1ccc(CNC(=O)Oc2ccccc2)cc1	u	u	11.6µM*	-2.8%	i	u
NS(=O)(=O)c1ccc(CCNc2nn3c(-c4ccc(F)c(Cl)c4)cnc3s2)cc1	i	11.6µM*	x	u	i	x
CCN1C(=O)C(=C2C=C(C)N(Cc3ccco3)C(C)=C2)C(=O)N(CC)C1=S	i	2.1%	13µM*	1.2%	i	u
C[C@@]12CC[C@H]3[C@@H](CCC4=CC(=O)CC[C@]43C)[C@H]1CC[C@H]2C(=O)CO	x	x	1.2%[20.6 µM]	x	x	-2.8%[20.6 µM]
C=CCc1cc(C=C2C(=O)N(C)C(=O)N(C)C2=O)cc(OCC)c1OCc1ccccc1	u	u	u	u	16.4µM*	3.9%
CCOc1cc(CNC(C)C(O)c2ccccc2)cc(Cl)c1OCC (stereo unspecified)	u	-28.7%	1.3%	u	i	3.1%
O=C(CN1CCOCC1)c1ccc(Br)cc1	i	-14.3%	u	-23.4%	i	u
Cc1nc2cc(F)ccc2n1C1CCN(Cc2nnnn2CCc2ccccc2)CC1	i	-17.0%	2.5%	-22.8%	11.6µM*	7.2%
O=C(CCl)c1ccc(O)c(O)c1	i	x	x	x	i	x
COC(=O)C1=C(c2ccc(-c3ccccc3)c(F)c2)C[C@@H]2CC[C@H]1N2C(=O)NCc1ccco1	u	-10.7%	20.6µM*	-23.7%	i	26.0%
CC12CC[C@H]3[C@@H](CCC4(O)C[C@H](O)CCC34/C=N/NC(=O)c3ccccc3F)C1(O)CCC2C1=CC(=O)OC1 (stereo partly specified)	18.4µM*	u	u	-11.9%	i	-0.2%
O=C(CN1CCc2ccccc2C1)Nc1ccccc1N1CCCCCC1	u	u	13µM*	-22.2%	u	u
CC(=O)C1=C(C)OC(N)=C(C(=O)OC(C)C)C12C(=O)Nc1ccccc12 (stereo unspecified)	i	-5.8%	0.3%	1.5%	i	-3.5%
CN(C)C(=O)Oc1ccc2c(=O)c(Oc3ccccc3Br)coc2c1	i	14.1%	9.0%	14.3%	i	-5.2%
CCCCn1c(O)c(/C=C2/C=CC=N2)c(=O)[nH]c1=O	i	u	u	14.6µM*	i	u
COC(=O)C1C(C(=O)O)C2(Cl)C(Cl)=C(Cl)C1(Cl)C2(Cl)Cl (stereo unspecified)	i	-20.6%	1.3%	-15.2%	i	-1.1%
CCC(=NCCO)c1c(O)n(-c2ccccc2)c(=O)[nH]c1=O	i	-1.2%	-5.0%	-0.9%	i	-7.2%
CCN(CC)S(=O)(=O)c1ccc(NN=C(C#N)C#N)cc1	i	-27.3%	10.3µM*	-23.6%	i	16.3%
SMILES	KB-3-1 tox	HT1080 IDH1KD tx	MCF10A rerep	HT1080-NT tox	KB-V1 MDR tox	SW480 rereplic
COc1cc2c(cc1O)C(Cc1ccc(O)cc1)NCC2 (stereo unspecified)	u	2.9%	-20.7%	3.3%	i	15.4%
Cn1c(=O)oc2cc(S(=O)(=O)N3CCc4ccccc43)ccc21	u	u	u	-14.8%	u	-2.9%
CCOC(=O)c1c(N)n(Cc2ccco2)c2nc3ccccc3nc12	i	-19.2%	581.8%[0.0737 µM]	-16.9%	i	-3.2%
O=C(c1ccc2c3c(cccc13)CC2)C1CCCN(CC2CC2)C1 (stereo unspecified)	i	16.4µM*	-5.1%	u	u	6.5%
O=P(OC1CCCCC1)(OC1CCCCC1)C(O)c1c(Cl)cccc1Cl (stereo unspecified)	u	-7.9%	u	-2.3%	18.4µM*	9.3%
CCOC(=O)C1CCN(Cc2ccc(Cl)nc2)CC1	i	11.1%	7.7%	10.3%	i	-6.1%
Nc1c(C(=O)NCCN2CCOCC2)c2nc3ccccc3nc2n1Cc1ccccc1	i	-4.5%	14.6µM*	-5.8%	u	23.1µM*
CCCCCN1C(=O)c2cc(OC)ccc2[C@@]2(C(=O)OCC)Cc3cc(Cl)ccc3[C@@H]12	0.651µM*	4.11µM*	x	2.91µM*	1.64µM*	x
N#Cc1cc2c(nc1SCC(=O)Nc1ccc(F)c(Cl)c1)C1CCN2CC1	i	x	x	x	14.6µM*	x
Nc1c(C(=O)NCCN2CCOCC2)c2nc3ccccc3nc2n1Cc1ccco1	i	-12.0%	6.51µM*	-3.9%	i	8.2µM*
CN(C)c1ccc(-[n+]2c(-c3ccccc3)cc(-c3ccccc3)cc2-c2ccccc2)cc1	0.651µM*	2.59µM*	u	10.3µM*	20.6µM*	u
Cc1cccc(NC(N)=S)c1	i	-3.7%	-4.6%	-12.5%	i	5.7%
COc1ccc(NC(=S)Nc2ncccc2C)c(OC)c1	i	10µM*	-8.0%	7.08µM*	i	u
ClCCN(CCCl)c1ccc(C2=NCCc3ccccc32)cc1	i	13.9%	u	2.4%	u	6.1%
Cc1ccc(/C=C2\C(=O)NC(=S)N(c3ccccc3F)C2=O)s1	u	u	5.8µM*	u	i	u
Cc1nn(C)cc1/C=C1/CC2C3CC=C4CC(O)CCC4(C)C3CCC2(C)C1=O (stereo unspecified)	i	-0.5%	u	-8.8%	18.4µM*	-16.0%
